Bioassay records (PubChem BioAssay)
The sample as a whole holds a higher share of hits than the screen did.
CHX counter – affects cycloheximide protein synthesis inhibition readout, counter-screen; AID 2314; max response, %; cell reporter, cycloheximide protein synthesis inhibition counterscreen; actives 12% (n = 300,000); in the data active means max response mostly above about 13%, no sharp cut-off; inactive means mostly below about 14%; further: read at 38.3 µM for the half of the compounds with a filed dose; 0% is about no effect
LmPK inhibitor – blocks Leishmania mexicana pyruvate kinase activity; Potency, µM (titrated, usually from 57.5 µM), for inactives: at the top dose activity change, negative = inhibition, actives largely listed as inhibitors; actives 0.37% (n = 290,000); Q27686; AID 1721; purified LmPK, Kinase-Glo ATP luminescence, 1 h; further: potency means the concentration at half of the fitted maximal effect; on the % scale 0 is the no-effect control and ±100 the full control effect
Target sequence (Q27686 whole entry, looked up): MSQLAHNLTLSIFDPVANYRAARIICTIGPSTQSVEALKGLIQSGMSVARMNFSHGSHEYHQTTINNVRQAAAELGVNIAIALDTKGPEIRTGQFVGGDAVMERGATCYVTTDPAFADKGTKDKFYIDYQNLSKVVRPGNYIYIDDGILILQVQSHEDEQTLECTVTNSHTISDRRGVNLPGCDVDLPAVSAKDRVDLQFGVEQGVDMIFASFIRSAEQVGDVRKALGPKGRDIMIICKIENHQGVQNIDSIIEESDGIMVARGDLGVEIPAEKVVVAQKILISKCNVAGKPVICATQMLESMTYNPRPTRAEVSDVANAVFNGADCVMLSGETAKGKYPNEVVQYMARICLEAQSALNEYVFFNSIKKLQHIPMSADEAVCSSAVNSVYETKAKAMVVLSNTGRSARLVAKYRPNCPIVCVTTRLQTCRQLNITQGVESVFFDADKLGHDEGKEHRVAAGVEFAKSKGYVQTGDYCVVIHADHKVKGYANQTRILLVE
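Purified LmPK (0.1 nM) converted ADP (0.1 mM) to ATP with PEP (0.5 mM) in imidazole buffer pH 7.2 with KCl and MgCl2, 1 h at room temperature. ATP was read by Kinase-Glo luminescence; data normalized to uninhibited and no-enzyme controls.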
Tb PYK inh – blocks Trypanosoma brucei pyruvate kinase; TbPYK enzyme, Kinase-Glo Plus ATP luminescence, 45 min; Q57TT1; AID 624173; Potency, µM (series often up to 76.8 µM), inactives show top-dose activity, negative = inhibition, usual class: inhibitors; actives 0.12% (n = 410,000); further: potency means the concentration at half of the fitted maximal effect; on the % scale 0 is the no-effect control and ±100 the full control effect; nearly all actives have a fitted effect of over 50% in size
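In this concentration-response screen, enzyme-free wells defined baseline while DMSO plates tracked drift. Each reaction combined TbPYK, substrate, compound and 130 uM ADP for 45 min at room temperature. Kinase-Glo Plus luminescence gave the signal.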
Shiga toxin inh – blocks Shiga toxin action in Vero cells. Vero cells, Shiga toxin protein synthesis inhibition reporter. inhibition, % at 38.7 µM. actives 9.2% (n = 290,000). AID 2315; in the data active means inhibition mostly above about 28%, no sharp cut-off; inactive means mostly below about 43%; further: 0% is about no effect
RE007 growth inh – less growth of the S. pombe RE007 Vpr strain | Potency, µM (highest dose often 92.2 µM), for the others: at the highest dose activity change, negative = less growth, usual class: inhibitors | AID 651644 | actives 0.21% (n = 360,000) | S. pombe RE007 Vpr strain, BacTiter-Glo ATP luminescence, 24 h; active means well fitted falling curve with a large enough effect; inconclusive means small, poorly fitted or top-dose-only effect; inactive means no such curve, though single readings can be large or run the other way; further: potency means the concentration at half of the fitted maximal effect; on the % scale 0 is the no-effect control and ±100 the full control effect; nearly all actives have a fitted effect of over 50% in size
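Fission yeast RE007 carrying one integrated HIV-1 vpr copy, seeded at OD 0.01 in PMG+AL medium with 23 nL pinned compound. Grown 24 h at 30 degrees; viability read by BacTiter-Glo luminescence after 5 min.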
Giardia FBPA inh – blocks Giardia fructose-bisphosphate aldolase activity. AID 2451. Potency, µM (series often up to 59.6 µM), inactives show at the top dose activity, negative = inhibition, hits mostly inhibitors. A8B2U2. purified Giardia FBPA. actives 0.71% (n = 290,000); further: potency means the concentration at half of the fitted maximal effect; on the % scale 0 is the no-effect control and ±100 the full control effect; nearly all actives have a fitted effect of over 55% in size
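Giardia FBPA (40 nM reagent) was preincubated 10 min at RT with compound (up to 57.5 uM final), then substrate plus GAPDH/TPI/NAD/arsenate coupling system with diaphorase/resazurin was added; resorufin fluorescence (525/598 nm) was read after 20 min.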
An asterisk follows results filed as active; [ ] = dose if it differs, or a comment. Unless noted, the call rests on the fitted dose curve; in most records, active means well fitted curve in the direction sought with a large enough effect; inconclusive means small, poorly fitted or top-dose-only effect, or another doubt; inactive means no such curve, though single readings can be large; an effect the other way counts as inactive or inconclusive.

`C[C@@H](O)C(N)C(=O)O` (some centres not stated) gave CHX counter -6, Shiga toxin inh -4 and Giardia FBPA inh 0%.
Screening N#Cc1ccc(-c2cccnc2)nc1SCC(=O)c1ccccc1 returned CHX counter 37*, LmPK inhibitor 1%, Tb PYK inh 4%, Shiga toxin inh 82*, RE007 growth inh 13% and Giardia FBPA inh 0%.
For CCOc1ccccc1Nc1nc(-c2sc(C)nc2C)cs1 the results were CHX counter 19*, LmPK inhibitor 7%, Tb PYK inh -5%, Shiga toxin inh 48*, RE007 growth inh -20% and Giardia FBPA inh -5%.
For N#C/C(=C\c1cccc(O)c1)C(=O)Nc1ccc2c(c1)OCCO2 the results were CHX counter 60*, LmPK inhibitor 0%, Tb PYK inh -5%, Shiga toxin inh 83*, RE007 growth inh 11% and Giardia FBPA inh -2%.
Screening CCOc1ccc(NC(=O)C2C3CC/C=C\CCC32)cc1 (configuration not stated) returned CHX counter 17*, LmPK inhibitor 4%, Tb PYK inh -2%, Shiga toxin inh 35, RE007 growth inh 12% and Giardia FBPA inh 2%.
`Cc1ccc2[nH]c3c(NCCN4CCOCC4)ncnc3c2c1` gave CHX counter 14*, LmPK inhibitor 2%, Tb PYK inh -5%, Shiga toxin inh 53*, RE007 growth inh 3% and Giardia FBPA inh -1%.
Screening CC(=Nc1ccccc1N)c1c(C)cc(=O)n(O)c1O returned CHX counter 31*, Shiga toxin inh 57* and Giardia FBPA inh 16µM*.
For CC(C)C[C@H](N)C(=O)N[C@H](C(=O)N[C@@H](CCCN=C(N)N)C(=O)N[C@H](CS)C(=O)NCC(=O)N[C@@H](CCCCN)C(=O)N[C@@H](Cc1cnc[nH]1)C(=O)N[C@@H](CO)C(=O)N[C@@H](CCCN=C(N)N)C(=O)O)C(C)C the results were CHX counter -1, Shiga toxin inh -5 and Giardia FBPA inh 5%.
Cc1ccc(S(=O)(=O)NC(=O)c2cc(C)n(-c3ccc(N(C)C)cc3)c2C)cc1 was read as CHX counter 19*, LmPK inhibitor 7%, Tb PYK inh 8%, Shiga toxin inh 51*, RE007 growth inh -5% and Giardia FBPA inh 24%.
`Cc1nc(SCC(=O)Nc2nc3ccccc3s2)c(C#N)c(C)c1C` gave CHX counter 29*, LmPK inhibitor 6%, Tb PYK inh inconclusive, Shiga toxin inh 34, RE007 growth inh 11% and Giardia FBPA inh -3%.
Cc1cccc(N2CCN(C(=O)CCc3c(C)nc4c(c3C)c(=O)n(C)c(=O)n4C)CC2)c1C was read as Tb PYK inh -11%.
Screening Cc1ccccc1-n1c(C)nnc1SCc1nc2ccccc2s1 returned CHX counter 33*, LmPK inhibitor -3%, Tb PYK inh 0%, Shiga toxin inh 91*, RE007 growth inh -8% and Giardia FBPA inh 4%.
For COc1ccc(CCNC(=O)c2cnc(C)cn2)cc1 the results were CHX counter 14, LmPK inhibitor -6%, Tb PYK inh 2%, Shiga toxin inh 18 and RE007 growth inh 0%.
CC(=O)c1ccc(NC(=O)c2cnc(N3CCCC3)nc2C)cc1 was read as Tb PYK inh -21%.
O=C(Nc1c(Cl)cccc1Cl)c1cc(-c2cccc(O)c2)on1 was read as Tb PYK inh -3%.
For Cn1c(-c2nonc2N)nc2ccccc21 the results were CHX counter 0, LmPK inhibitor 2%, Tb PYK inh -1%, Shiga toxin inh -4, RE007 growth inh 2% and Giardia FBPA inh -3%.
For Cc1nc2c3ccccc3nc(NNC(=O)CCC(=O)N3CCN(c4cc(Cl)ccc4C)CC3)n2n1 the results were Tb PYK inh -5%.
Screening COc1cc(-c2nnc(SCC(=O)c3cc(C)n(CC4CCCO4)c3C)o2)cc(OC)c1OC (configuration not stated) returned CHX counter 64*, LmPK inhibitor 1%, Tb PYK inh -3%, Shiga toxin inh active, RE007 growth inh 14% and Giardia FBPA inh -15%.
O=C(Nc1cccc(NC(=O)c2cccs2)c1)c1ccc(Br)cc1 was read as CHX counter 2, LmPK inhibitor 9%, Tb PYK inh -4%, Shiga toxin inh 1, RE007 growth inh -6% and Giardia FBPA inh 1%.
For COc1ccccc1C(=O)Nc1nnc(SCC(=O)NCC2CCCO2)s1 (configuration not stated) the results were CHX counter 40*, LmPK inhibitor -6%, Tb PYK inh -1%, Shiga toxin inh 115* and RE007 growth inh 0%.
O=C(CCn1nnc(-c2cccs2)n1)NCc1ccccc1Cl was read as CHX counter -4, LmPK inhibitor -2%, Tb PYK inh 1%, Shiga toxin inh -10, RE007 growth inh 8% and Giardia FBPA inh 5%.
For COC(=O)c1nc(NC(=S)NC(=O)c2cccs2)sc1C the results were CHX counter 23*, LmPK inhibitor -5%, Tb PYK inh -2%, Shiga toxin inh 51* and RE007 growth inh -8%.
`COc1ccc2c(=O)c(C(=O)NCCc3ccccc3)c[nH]c2c1` gave CHX counter 25*, LmPK inhibitor 0%, Tb PYK inh -14%, Shiga toxin inh 18*, RE007 growth inh 9% and Giardia FBPA inh 2%.
Screening O=C(CN1CCN(Cc2ccccc2)CC1)Nc1ccccc1 returned CHX counter 1, LmPK inhibitor 1%, Tb PYK inh 0%, Shiga toxin inh -3, RE007 growth inh 1% and Giardia FBPA inh 4%.
For Cc1ccc(OCc2nc(-c3cccs3)no2)c([N+](=O)[O-])c1 the results were CHX counter 45*, LmPK inhibitor 4%, Tb PYK inh 1%, Shiga toxin inh 100*, RE007 growth inh -4% and Giardia FBPA inh -5%.
For CCCCCCCCCCCCCCCCOCCOCCOCCOCCOCCOCCOCCOCCOCCOCCOCCOCCOCCOCCOCCOCCOCCOCCOCCOCCO the results were Tb PYK inh 3%.
`COc1ccc2nc(/N=C/c3cccc(OC)c3O)sc2c1` gave CHX counter 26*, LmPK inhibitor -18%, Tb PYK inh -4%, Shiga toxin inh 26, RE007 growth inh -14% and Giardia FBPA inh 20%.
Screening Cc1ccc(S(=O)(=O)Oc2ccc(C)cc2/C=N/N=C2\NC(=O)C(C)S2)cc1 (configuration not stated) returned CHX counter 30*, LmPK inhibitor -10%, Tb PYK inh 4%, Shiga toxin inh 73*, RE007 growth inh 5% and Giardia FBPA inh 8%.
Screening COC(=O)C1C(=O)C=C(Nc2ccc(F)cc2)CC1c1ccc(OC)cc1 (configuration not stated) returned CHX counter 25*, LmPK inhibitor 2%, Tb PYK inh -1%, Shiga toxin inh 40, RE007 growth inh 6% and Giardia FBPA inh 6%.
Cc1ccc(OCC(=O)O/N=C(\N)c2ccccn2)cc1C was read as CHX counter 51*, LmPK inhibitor -5%, Tb PYK inh -5%, Shiga toxin inh 95*, RE007 growth inh 4% and Giardia FBPA inh -1%.
